The source made the active and inactive calls. Rule for the calls: active = hit-call score of the fitted dose curve at least 0.9, where 1 is the maximum; inactive = score below 0.9.

Read-out in the test: Cyclin Dependent Kinase Inhibitor 1A (CDKN1A), CDKN1A (gene 1026)
Put plainly: LTEA_HepaRG_CDKN1A: Life Technologies and Expression Analysis (LTEA) Assay for Cyclin Dependent Kinase Inhibitor 1A (CDKN1A) using HepaRG (AID 2283450). Particulars: mRNA level, 48 h; actives raise or lower the signal. The procedure: LTEA_HepaRG is a cell based, multiplexed-readout assay that uses HepaRG, a human liver cell line, with measurements taken at 48 hours after chemical dosing on a 96-well plate.LTEA_HepaRG_CDKN1A is one of 102 assay component(s) measured in the LTEA HepaRG cell culture assay. It is a marker of Cell proliferation, survival, death.Data from the assay component LTEA_HepaRG_CDKN1A was analyzed into 1 endpoint. This assay endpoint, LTEA_HepaRG_CDKN1A, was analyzed with bidirectional fitting relative to DMSO as the negative control and baseline of activity. Using a type of inducible reporter, measures of mRNA induction for gain or loss-of-signal activity can be used to understand regulation of transcription factor activity. To generalize the intended target to other relatable targets, this assay endpoint is annotated to the cell cycle intended target family, where the subfamily is Cell proliferation, survival, death.
A total of 1060 chemcials from the ToxCast library were tested in eight-point concentration-response experiments. Cell culture and cytotoxicity assays were conducted at Thermo Fisher Scientific's Custom Services facility (Madison, WI). A single lot of human HepaRG cells (Thermo Fisher Scientific, Frederick, MD) was used for the cell culture experiments. 96-well format collagen type I coated plates of human HepaRG cells were prepared using established methods. Briefly, cryopreserved HepaRG cells were thawed, plated at a density of approximately 100,000 cells/well in HepaRG Thaw, Plate, and General Purpose media (HPRG770, Thermo Fisher Scientific), and incubated for 48 hours. 0.5% DMSO was selected as vehicle control to balance the requisite need of DMSO in HepaRG cultures to maintain differentiation (for example, baseline metabolism, proportions of hepatocytes vs. cholangiocytes), while enabling further hepatic receptor pathway activation (for example, PXR and CAR) in response to chemical exposure. 48 hours after plating, the culture medium was replaced with HepaRG Serum-Free Incudtion Media. Cells were exposed to each test chemical in duplicate and maintained in CO2 incubators for another 48 hours. Chemical plates were thawed to room temperature and 200x concentrations of treatment groups were prepared. 8-point conentration-reponse curves were made with the highest exposure at 100 uM, followed by half-log dilutions, all in 0.5% DMSO. Each test plate contained variouse controls, induction positive controls (1mM phenobarbital), cytotoxicity positive controls ([…] aflatoxin B1), vehicle controls (0.5% DMSO), and total lysis controls (0.5% DMSO). Cell morphology images were taken using an Essen IncuCyte FLR automated microscope, with six 96-well plates imaged in about 24 minutes. Images were captured and exported and JPEG files. Spent culture media was transfered to black-well plates for the LDH assay, and remaining media was sorted at -80 C for later use. Cells were treated with RLT buffer and frozen until shipped for gene expression analysis. Total RNA was isolated from the cell suspension in 75 uL of Buffer RLT (Qiagen, Germantown, MD 20874) by Quintiles/Expression Analysis (Durham, NC) using a custom isolation procedure. Total RNA from each plate well was transferred to a preamplification plate. Fluidigm's 96.96 Dynamic ArrayTM (Fluidigm, Amsterdam, the Netherlands) technology was used for gene expression analyses by quantitative reverse transcription polymerase chain reaction (qRT-PCR, performed by Quintiles/Expression Analysis, Durham, NC)89. Standard TaqManTM Assays (Applied Biosystems/ThermoFisher Scientific, Foster City, CA) were used to assess the expression of 93 genes selected based on their selectivity and sensitivity to important hepatic receptors known to be modulated by environmental chemicals; importance in human hepatocyte functionality; and hepatotoxicity. […]
In the case of `O=C(O)c1[nH]n(-c2ccc(S(=O)(=O)O)cc2)c(=O)c1N=Nc1ccc(S(=O)(=O)O)cc1`, the compound was classed as inactive.

Turning to `CC(C)(C)c1ccccc1`, the result was inactive.

Take `CCCC(=O)O`: the compound was classed as inactive.

For the compound `Cc1ccc(-c2cc(C(F)(F)F)nn2-c2ccc(S(N)(=O)=O)cc2)cc1`, the outcome was inactive.

`COC(=O)[C@H]1[C@H]2C[C@@H]3c4[nH]c5cc(OC)ccc5c4CCN3C[C@H]2C[C@@H](OC(=O)c2cc(OC)c(OC)c(OC)c2)[C@@H]1OC`: the compound was called inactive.

On to `O=C(N[C@@H](c1ccccc1)[C@@H]1CCCCN1)c1cccc(C(F)(F)F)c1Cl`, for which the compound was classed as inactive.

With `C/C=C/c1ccc(OC)cc1`, the outcome was inactive.

For the compound `C=CCc1ccc(OC)c(OC)c1`, the call was inactive.

The term AC50 denotes the midpoint of the concentration-response curve, whichever way the signal moves. As for `CN(C)CCCN1c2ccccc2Sc2ccc(Cl)cc21`, the AC50 was 50 µM (active).

For `C=CCCCCCCCCCCCC`, the compound was called inactive.

Take `O=C(O)CC(O)(CC(=O)O)C(=O)O`: the outcome was inactive.

As to `Nc1nc(=S)c2[nH]cnc2[nH]1`, the AC50 is 6.05 µM (active).

With `O=Cc1ccccc1C=O`, the call was inactive.

With `CCCCOC(=O)CCCCC(=O)OCCCC`, the result was inactive.

`N[C@@H](Cc1c[nH]c2ccccc12)C(=O)O`: the result was inactive.

Take `CCCCCCCC(=O)OC`: the outcome was inactive.

Regarding `O=C1CCCCC1`, the compound was called inactive.

For `CC(C)(O)c1ccc(CNC(=O)c2cccnc2Oc2ccc(F)cc2)cc1`, the call was inactive.

Turning to `Cc1ccc(C(C)(C)C)c(O)c1`, the compound was called inactive.

With `CS(=O)(=O)c1ccc([C@@H](C[C@H]2CCC(=O)C2)C(=O)Nc2cnccn2)cc1Cl`, the result was inactive.

As to `COC(=O)CCC(=O)OC`, the compound was called inactive.

Consider `Cn1cnc2c1c(=O)[nH]c(=O)n2C`, for which the compound was called inactive.

In the case of `O=C(O)c1cccnc1`, the call was inactive.

For `CC(C)c1cccc(C(C)C)c1`, the result was inactive.

For the compound `CCCCCCC(CCCCCCCCCCC(=O)OCC(COC(C)=O)OC(C)=O)OC(C)=O` (stereo not given), the outcome was inactive.

As for `CC(=O)O[C@]1(C(C)=O)CC[C@H]2[C@@H]3C=C(Cl)C4=CC(=O)[C@@H]5C[C@@H]5[C@]4(C)[C@H]3CC[C@@]21C`, the outcome was inactive.

On to `COC(=O)CCCC(=O)OC`, for which the result was inactive.

For the compound `C#CC(O)C(CC)CCCC` (stereo not given), the outcome was inactive.

Regarding `CC(C)OC(=O)C(C)(C)Oc1ccc(C(=O)c2ccc(Cl)cc2)cc1`, the result was inactive.

For `NC=O`, the result was inactive.

On to `O=C1NC(=O)C(c2ccccc2)(c2ccccc2)N1`, for which the call was inactive.

On to `O=[Si]=O`, for which the call was inactive.

Turning to `Oc1ccccc1O`, the compound was called inactive.

For the compound `Cc1cc(Cc2ccc(N)c(C)c2)ccc1N`, the outcome was inactive.

With `CCCC[C@H]1CN(CC2CCOCC2)C(=O)OC12CCN(C1(C)CCN(C(=O)c3c(C)ncnc3C)CC1)CC2`, the outcome was inactive.

For the compound `CCCCC(CC)COC(=O)CCCCCCCC(=O)OCC(CC)CCCC` (stereo not given), the outcome was inactive.

With `O=C1O[C@H]([C@H](O)CO)C(O)=C1O`, the result was inactive.

With `CCCCC(CC)CO` (stereo not given), the call was inactive.

Consider `CCc1cc(C2=C(C(=O)O)N(c3ccccc3C(F)(F)F)S(=O)(=O)c3ccccc32)cc2c1OCO2`, for which the outcome was inactive.

On to `O=NO`, for which the call was inactive.

(Values after PubChem BioAssay (EPA / NIEHS).)
